What all share (test): NCI-60 one-dose screen, 48 h (100 = growth as untreated, 0 = no growth, -100 = all killed)
Common to all, as to conditions: 10 µM unless noted

Assay [1] deals with NCI-H23 lung.
The subject of assay [2] is NCI-H226 lung.
The test system of assay [3] is NCI-H322M lung.
Assay [4] concerns HOP-62 NSCLC.
The test system of assay [5] is NCI-H460 lung.
In assay [6] the test system is HOP-92 NSCLC.
Assay [7] deals with NCI-H522 lung.
Assay [8] concerns A549/ATCC NSCLC.
Assay [9] concerns 786-0 renal.
For assay [10], the system named is COLO 205 colon.

Structures are written as SMILES. The panel holds about 83,000 compounds, 20% with a hit somewhere; the sample as a whole holds those more often.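 Single-dose data. Exposure time 48 hours. Values below 10 considered active.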 Unmarked numbers belong to inactive results. Activity calls are given as the source filed them.

In the case of `O=C(Nc1cn[nH]c1-c1nc2ccc(CN3CCOCC3)cc2[nH]1)NC1CC1`, the growth in assay [1] was 23.5%; in assay [2], 6.37% (active); in assay [3], 37.6%; in assay [4], -9.72% (active); in assay [5], 34.4%; in assay [6], -2.75% (active). The growth in [7] is 11.5%; in [8], 48.6%; in [9] it was 13.6%; in assay [10] it was -39% (active).
`CC/C(=C(\c1ccc(OCCN2CCCCCCC2)cc1)c1ccc(OC(=O)C2CCCCC2)cc1)c1ccc(Cl)cc1`: the growth is 99.4% in assay [1]; 100% in assay [2]; 80.9% in assay [3]; 102% in [4]; 106% in assay [5]; 90.3% in assay [6]. The growth in [7] was 89.4%; in [8] it was 104%; in assay [9] it was 104%; in assay [10], 123%.
For `ClCc1ccc(-c2ccc(Cn3cnc4c(Cl)nc(Cl)nc43)cc2)cc1`, the growth was 29.8% in assay [1]; 68.3% in [2]; 48.4% in assay [3]; -15.9% (active) in [4]; 7.18% (active) in assay [5]; -77.9% (active) in assay [6]. Also, the growth in [7] was -20.6% (active); in assay [8], -41.5% (active); in assay [9], 13.2%; in [10], 35.3%.
Regarding `O=C1NC(=O)[C@@H](c2cn3c4c(cccc24)CCC3)[C@@H]1c1c[nH]c2ccccc12`, the growth in [1] is 32.5%; in assay [2] it was 57%; in assay [3], 41.9%; in [4], 5.24% (active); in assay [5] it was 5.41% (active); in assay [6], 31%. Besides, the growth was -0.0655% (active) in [7], 6.25% (active) in assay [8], 21.5% in assay [9] and -57.3% (active) in assay [10].
Regarding `COc1cc(-c2cc(-c3ccc(Nc4ccnc5cc(Cl)ccc45)cc3)nc(N3CCOCC3)n2)cc(OC)c1OC`, the growth was 0.48% (active) in [1]; 92.3% in assay [2]; 28.9% in [3]; -39.1% (active) in assay [4]; -43.9% (active) in assay [5]; 85.8% in assay [6]. The growth in [7] was -23.7% (active); in assay [8], -30.7% (active); in assay [9], -65.5% (active); in assay [10], 32.4%.
Take `Cc1cc(N(CCNc2ccnc3cc(Cl)ccc23)Cc2cccs2)nc(Cl)n1`: the growth in [1] was 0.24% (active); in assay [2], -30.2% (active); in [3] it was -24.7% (active); in [4], -29.4% (active); in assay [5] it was -10.7% (active); in assay [6], -27.9% (active). Besides, the growth is -49.1% (active) in assay [7], 15.8% in assay [8], -97.6% (active) in assay [9] and -75.3% (active) in assay [10].
`Cc1cn(-c2cc(NC(=O)c3ccc(C)c(Nc4nccc(-c5cccnc5)n4)c3)cc(C(F)(F)F)c2)cn1`: the growth in [1] is 49.2%; in assay [2], 67.1%; in assay [3] it was 69.3%; in assay [4], 47.5%; in assay [5], 63.7%; in [6] it was 70.7%. Besides, the growth in assay [7] was 41.5%; in assay [8] it was 45.5%; in [9], 71.4%; in assay [10] it was 19.8%.
On to `Cc1ccc(-c2cc3c(SCC(=O)Nc4cc(C(F)(F)F)ccc4Cl)nccn3n2)cc1`, for which the growth in assay [1] was 74.2%; in [2] it was 54%; in assay [3], 31%; in assay [4], 43.3%; in assay [5] it was 14.2%; in [6] it was 28.6%. Besides, the growth is 42.7% in assay [7], 36% in [8], 54.7% in assay [9] and 27% in [10].
Consider `Cc1c(N)ccc(-c2ccc(N)c(C)c2S(=O)(=O)O)c1S(=O)(=O)O`, for which the growth in assay [1] is 98%; in [2], 111%; in assay [3] it was 108%; in assay [4] it was 107%; in assay [5], 112%; in assay [6], 86.1%. The growth was 101% in [7], 117% in assay [8], 106% in [9] and 111% in assay [10].
In the case of `O=C(Nc1ccc(C2=NCCCN2)cc1)c1ccc(C(=O)Nc2ccc(C3=NCCCN3)cc2)nc1`, the growth in [1] is 102%; in [2], 101%; in [3], 111%; in [4], 97.2%; in assay [5], 107%; in [6], 131%. Moreover, the growth in assay [7] was 96.1%; in [8], 141%; in assay [9], 96.6%; in assay [10] it was 125%.
For `Nc1c(C(=O)c2ccccc2)sc2nc(-c3cccs3)cc(-c3cccs3)c12`, the growth is 67% in assay [1]; 80.6% in assay [2]; 80.8% in [3]; 59.6% in [4]; 14.2% in assay [5]; 69.2% in assay [6]. Also, the growth in assay [7] is -20.7% (active); in [8], 36.2%; in [9], 47.6%; in assay [10], 35.9%.
For `COc1ccc2c(CCCc3ccc(Cl)cc3Cl)c3[n+](cc2c1OC)CCc1cc2c(cc1-3)OCO2`, the growth in [1] is -12.2% (active); in assay [2] it was 14.6%; in assay [3] it was 35.9%; in [4], 13.8%; in [5], 4.66% (active); in [6] it was 0.488% (active). For the same compound, the growth is -12.4% (active) in [7], 11.9% in assay [8], 16.5% in [9] and -59.6% (active) in assay [10].
Regarding `CC(=O)OC(C(=O)c1ccccc1)c1ccccc1` (stereo not given), the growth is 111% in assay [1]; 98.9% in assay [2]; 99.8% in assay [3]; 103% in assay [4]; 101% in assay [5]; 58% in [6]. The growth in [7] was 90.6%; in assay [8], 106%; in [9] it was 100%; in [10] it was 107%.

The values are drawn from PubChem BioAssay (NCI).
